DT40 TDP1 CPT – growth inhibition of DT40 Tdp1-/-;hTDP1 cells with camptothecin (screen for TDP1 inhibitors) | chicken DT40 Tdp1-/-;hTDP1 cells + 20 nM CPT, ATP luminescence, 48 h | Potency, µM (series often up to 46.2 µM), for the others: at the top dose activity change, negative = growth inhibition, most hits filed as inhibitors | hit rate 12% among 420,000; note: potency is the fitted concentration of half-maximal effect; nearly all actives have a fitted effect of over 55% in size
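Chicken DT40 Tdp1-/- cells complemented with human TDP1, 400 cells/well, exposed to compounds plus 20 nM camptothecin for at least 48 h at 37 C; viability read as ATP content by CellTiter-Glo luminescence.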
HT1080 IDH1KD tx – kills HT-1080 cells with IDH1 knockdown; Potency, µM (doses to about 46.1 µM), without a hit: at the highest dose activity, negative = toxicity, most hits filed as cytotoxic; HT-1080 IDH1 knockdown viability, ATP luminescence, 48 h; hit rate 2% among 360,000;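 note: potency is the fitted concentration of half-maximal effect; 0% = DMSO wells and -100% = cell-free medium wells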
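Luminescent ATP read-out (CellTiter-Glo, 10 min at room temperature) after 48 h compound exposure at 37 °C gave viability of IDH1-knockdown HT-1080 cells. Activity was normalised to DMSO and cell-free wells, then fitted as concentration-response curves.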
HT1080-NT tox – kills 2HG-producing HT-1080-NT fibrosarcoma cells; Potency, µM (series often up to 46.1 µM), for the others: at the top dose activity, negative = less viability, usual class: cytotoxic; hit rate 1.6% among 360,000; HT-1080-NT fibrosarcoma viability, CellTiter-Glo ATP luminescence, 48 h;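 note: NT is the 2HG producing partner of a matched IDH1 knockdown line; potency is the fitted concentration of half-maximal effect; 0% = DMSO-treated cells and -100% = media-only wells without cells; nearly all actives have a fitted effect of over 55% in size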
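750 cells/well, RPMI + 5% FBS; 2 h settle, compound pin-transfer, 48 h at 37 degrees C. CellTiter-Glo 10 min RT, luminescence. Normalized to DMSO and media-only wells.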
ELG1 repair inh – inhibitors of ELG1-dependent DNA repair in HEK293T cells. HEK293T ELG1-luciferase reporter, luminescence, 16 h; DNA damage induced by 5-fluorouridine. Potency, µM (highest dose often 46.1 µM), for inactives: top-dose activity change, negative = inhibition, hits mostly inhibitors. hit rate 2.3% among 330,000. AID 504467; note: potency is the fitted concentration of half-maximal effect; nearly all actives have a fitted effect of over 55% in size
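In this reporter screen, reduction of luminescence relative to DMSO vehicle indicated activity. Compounds and 5-fluorouridine were added together to 2,000 cells per well, incubated for 16 hr at 37 °C, then developed with ONE-Glo.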
IL-1B inflam inh – inflammasome signaling inhibition, IL-1 beta readout. THP-1 LPS/ATP IL-1B secretion, AlphaLISA, 16 h; hits give low values. activity change, % at 57.5 µM. hit rate 4.7% among 360,000. AID 743279; in the data active = activity change below about -50%; inconclusive = mostly about -30% to -49%
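Secreted IL-1B measured by AlphaLISA bead assay after 16 h compound exposure of THP-1 cells; compounds (final up to 57.5 uM) added 1 h before LPS (250 ng/mL) and ATP (1.25 mM) stimulation; lower signal means less secretion.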
TDP1 cell noCPT – qHTS for Inhibitors of human tyrosyl-DNA phosphodiesterase 1 (TDP1): qHTS in cells in absence of CPT; DT40 Tdp1-/- hTDP1 cells, no CPT, ATP luminescence, 48 h; Potency, µM (highest dose often 46.2 µM), for the others: at the top dose activity change, negative = growth inhibition, most hits filed as inhibitors; hit rate 15% among 420,000; note: potency is the fitted concentration of half-maximal effect; nearly all actives have a fitted effect of over 55% in size
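A cellular qHTS used chicken DT40 cells lacking endogenous Tdp1 but carrying stably transfected human TDP1. Compounds were applied without camptothecin, and cell growth kinetics were judged by ATP-dependent luminescence after ≥48 hr.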
* = called active by the depositor; [ ] = dose if it differs, or a comment. The list is not random: actives were taken first. Their share in the collection is about 19%. Unless noted, calls come from the whole dose curve; as a rule, active = well fitted curve in the direction sought with a large enough effect; inconclusive = small, poorly fitted or top-dose-only effect, or another doubt; inactive = no such curve, though single readings can be large; an effect the other way counts as inactive or inconclusive. Unless noted, % is set by controls: 0 for no effect and ±100 for the full control effect.

Results for O=C(CN1CCN(Cc2ccccc2)CC1)N/N=C/c1ccco1 ?
DT40 TDP1 CPT: -8%; HT1080 IDH1KD tx: -6%; HT1080-NT tox: -8%; ELG1 repair inh: 15%; IL-1B inflam inh: 14; TDP1 cell noCPT: -21%

How did O=c1cc(-c2ccc(O)cc2)oc2ccc3ccccc3c12 do in these assays?
DT40 TDP1 CPT: inconclusive; HT1080 IDH1KD tx: inconclusive; HT1080-NT tox: inconclusive; ELG1 repair inh: inconclusive; IL-1B inflam inh: -22; TDP1 cell noCPT: 16µM*

What do the screens show for `COc1ccc(NC(=O)CSc2ccc3nc(-c4ccccc4)cn3n2)cc1OC`?
DT40 TDP1 CPT: -21%; TDP1 cell noCPT: -22%

What do the screens show for `CC[C@@H](C(=O)[C@@H](C)[C@@H](O)[C@H](C)CCc1ccc(C)c(O)c1C(=O)O)[C@H]1O[C@](CC)([C@H]2CC[C@](O)(CC)[C@H](C)O2)C[C@@H]1C`?
DT40 TDP1 CPT: 2.6µM*; HT1080 IDH1KD tx: 6.5µM*; HT1080-NT tox: 1.6µM*; ELG1 repair inh: inconclusive; IL-1B inflam inh: -92*; TDP1 cell noCPT: 2.3µM*

What do the screens show for `CCCCN1CCc2c([nH]c3ccccc23)C1=O`?
DT40 TDP1 CPT: -1%; HT1080 IDH1KD tx: 12%; HT1080-NT tox: 4%; ELG1 repair inh: inconclusive; IL-1B inflam inh: -1; TDP1 cell noCPT: -4%

How did CNC(=S)N1N=C(c2ccc(C)cc2)CC1c1ccc(Br)cc1 (stereo not given) do in these assays?
DT40 TDP1 CPT: 10µM*; HT1080 IDH1KD tx: inconclusive; HT1080-NT tox: -5%; ELG1 repair inh: inconclusive; IL-1B inflam inh: inconclusive; TDP1 cell noCPT: 7.3µM*

How did CCCC(=O)NC(c1ccc(C)cc1)c1ccc2cccnc2c1O (stereo not given) do in these assays?
DT40 TDP1 CPT: 2.3µM*; HT1080 IDH1KD tx: inconclusive; HT1080-NT tox: inconclusive; ELG1 repair inh: inconclusive; IL-1B inflam inh: 184; TDP1 cell noCPT: 1.2µM*

Results for CCn1cc(C(=O)NCCc2ccc(Cl)cc2)c(=O)c2cc(S(=O)(=O)N(C)C)ccc21 ?
DT40 TDP1 CPT: 3%; HT1080 IDH1KD tx: -5%; HT1080-NT tox: 3%; ELG1 repair inh: -9%; IL-1B inflam inh: 6; TDP1 cell noCPT: 6%

What do the screens show for `Cc1c(C(=O)N(Cc2ccc(N(C)C)cc2)C2CCS(=O)(=O)C2)oc2ccccc12` (stereo not given)?
DT40 TDP1 CPT: 29µM*; HT1080 IDH1KD tx: -20%; HT1080-NT tox: 15%; ELG1 repair inh: inconclusive; IL-1B inflam inh: -6; TDP1 cell noCPT: inconclusive

How did CN1CCN(c2ncnc3c2ncn3[C@H]2CN(Cc3ccc(-c4ccccc4)cc3)C[C@@H](CO)O2)CC1 do in these assays?
DT40 TDP1 CPT: inconclusive; HT1080 IDH1KD tx: 9.2µM*; HT1080-NT tox: 18µM*; IL-1B inflam inh: -4; TDP1 cell noCPT: inconclusive

Results for NC(=O)CC(NC(=O)Cc1ccc(Br)cc1)c1ccc(N2CCC(Cc3ccccc3)CC2)c([N+](=O)[O-])c1 (stereo not given) ?
DT40 TDP1 CPT: inconclusive; HT1080 IDH1KD tx: inconclusive; HT1080-NT tox: inconclusive; ELG1 repair inh: 8%; IL-1B inflam inh: 0; TDP1 cell noCPT: 23µM*

Results for CCOc1ccccc1NC(=O)CCS(=O)(=O)c1ccc2c(c1)CC(C)N2C(C)=O (stereo not given) ?
DT40 TDP1 CPT: 13%; HT1080 IDH1KD tx: 0%; HT1080-NT tox: -3%; ELG1 repair inh: 0%; IL-1B inflam inh: 1; TDP1 cell noCPT: -20%

What do the screens show for `O=C(CC[C@H]1O[C@@H](n2cnc3c(NC(=O)c4ccccc4)ncnc32)[C@H](O)[C@@H]1O)NCc1ccco1`?
DT40 TDP1 CPT: 10%; HT1080 IDH1KD tx: 10%; HT1080-NT tox: inconclusive; IL-1B inflam inh: 102; TDP1 cell noCPT: 1%

What do the screens show for `Cc1cc(C(=O)NCCN2Cc3ccccc3OC(c3ccccc3F)C2)no1` (stereo not given)?
DT40 TDP1 CPT: -4%[9.04 µM]; TDP1 cell noCPT: -10%

What do the screens show for `CCCNC(=O)CCCN1C(=O)c2ccccc2Sc2ncccc21`?
DT40 TDP1 CPT: -20%; HT1080 IDH1KD tx: 14%; HT1080-NT tox: 13%; ELG1 repair inh: -1%; IL-1B inflam inh: -8; TDP1 cell noCPT: 9%

How did CC1CCN(S(=O)(=O)N2CCC(C(=O)NC(C)c3ccccc3)CC2)CC1 (stereo not given) do in these assays?
DT40 TDP1 CPT: 10µM*; HT1080 IDH1KD tx: -4%; HT1080-NT tox: 1%; IL-1B inflam inh: 12; TDP1 cell noCPT: inconclusive

How did O=C(c1ccc(S(=O)(=O)Cc2cc(F)ccc2F)c([N+](=O)[O-])c1)N1CCCCC1 do in these assays?
DT40 TDP1 CPT: inconclusive; HT1080 IDH1KD tx: -14%; HT1080-NT tox: -2%; ELG1 repair inh: inconclusive; IL-1B inflam inh: -110*; TDP1 cell noCPT: 23µM*

What do the screens show for `O=C(CSc1ccc(S(=O)(=O)N2CCCC2)cn1)Nc1ccc([N+](=O)[O-])cc1C(F)(F)F`?
DT40 TDP1 CPT: inconclusive; HT1080 IDH1KD tx: -14%; HT1080-NT tox: 0%; IL-1B inflam inh: -12; TDP1 cell noCPT: inconclusive

Results for C[C@@H]1CN([C@H](C)CO)C(=O)c2cccc(NS(=O)(=O)c3cccs3)c2O[C@H]1CN(C)Cc1ccccc1 ?
DT40 TDP1 CPT: 12µM*; HT1080 IDH1KD tx: 8%; HT1080-NT tox: 0%; ELG1 repair inh: -1%; IL-1B inflam inh: 36; TDP1 cell noCPT: 12µM*

What do the screens show for `Clc1ccc(-c2nnc(NCc3ccccc3)c3ccccc23)cc1`?
DT40 TDP1 CPT: inconclusive; HT1080 IDH1KD tx: inconclusive; HT1080-NT tox: inconclusive; ELG1 repair inh: inconclusive; IL-1B inflam inh: -94*; TDP1 cell noCPT: inconclusive

What do the screens show for `Cc1ccccc1C(=O)c1ccccc1C(=O)c1ccccc1`?
DT40 TDP1 CPT: inconclusive; HT1080 IDH1KD tx: 2%; HT1080-NT tox: -1%; IL-1B inflam inh: -1; TDP1 cell noCPT: 16µM*

What do the screens show for `NC(=O)C1CCCN(CC(=O)Nc2cc(S(=O)(=O)N3CCOCC3)ccc2N2CCCC2)C1` (stereo not given)?
DT40 TDP1 CPT: -9%; HT1080 IDH1KD tx: 2%; HT1080-NT tox: 0%; ELG1 repair inh: -1%; IL-1B inflam inh: 5; TDP1 cell noCPT: -13%

Results for CCSc1nc2ccccc2[nH]1 ?
DT40 TDP1 CPT: 4%; HT1080 IDH1KD tx: 5%; HT1080-NT tox: 0%; ELG1 repair inh: 23%; IL-1B inflam inh: 5; TDP1 cell noCPT: -1%

How did Cc1ccc(C)c(CSc2nc(-c3ccccc3F)nc3c2Cc2c(CO)cnc(C)c2O3)c1 do in these assays?
DT40 TDP1 CPT: -12%; TDP1 cell noCPT: -14%

Results for O=C(c1cccs1)N1CCN(c2ncc(C(F)(F)F)cc2Cl)CC1 ?
DT40 TDP1 CPT: inconclusive; HT1080 IDH1KD tx: -2%; HT1080-NT tox: 9%; ELG1 repair inh: -19%; IL-1B inflam inh: -10; TDP1 cell noCPT: inconclusive

How did CC1CN(C(=O)Nc2ccc(C(=O)NCCc3ccccc3Cl)cc2)c2ccccc2S1 (stereo not given) do in these assays?
DT40 TDP1 CPT: 23µM*; TDP1 cell noCPT: 21µM*

Assay outcomes from PubChem BioAssay.
